{"source": "ChEMBL document CHEMBL2218924", "about": "“A broad activity screen in support of a chemogenomic map for kinase signalling research and drug discovery” (Biochem J, 2013)"}
{"target": "G protein-coupled receptor kinase 6 (Homo sapiens) (UniProt P43250)", "sequence (P43250 whole entry, looked up)": "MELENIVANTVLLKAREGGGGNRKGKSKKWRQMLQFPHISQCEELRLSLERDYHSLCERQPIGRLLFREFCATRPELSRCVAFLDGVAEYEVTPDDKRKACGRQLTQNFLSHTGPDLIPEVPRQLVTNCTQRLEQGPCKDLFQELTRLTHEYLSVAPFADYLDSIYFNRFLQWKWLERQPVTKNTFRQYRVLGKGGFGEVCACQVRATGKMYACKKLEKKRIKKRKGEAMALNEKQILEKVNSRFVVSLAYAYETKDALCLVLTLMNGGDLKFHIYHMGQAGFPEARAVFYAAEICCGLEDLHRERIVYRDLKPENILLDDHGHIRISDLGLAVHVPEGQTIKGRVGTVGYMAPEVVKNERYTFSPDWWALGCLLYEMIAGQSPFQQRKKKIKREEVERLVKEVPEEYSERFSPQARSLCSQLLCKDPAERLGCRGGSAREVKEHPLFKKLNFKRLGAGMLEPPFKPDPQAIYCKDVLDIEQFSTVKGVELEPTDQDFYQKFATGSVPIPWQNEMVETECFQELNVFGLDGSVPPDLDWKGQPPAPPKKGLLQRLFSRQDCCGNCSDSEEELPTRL", "conditions": "at 1 µM", "units": {"residual activity": "%"}}
{"smiles": "O=C1c2ccccc2-[n+]2ccc3c([nH]c4ccccc43)c21", "residual activity": 88}
{"smiles": "NC(=O)c1ccc2[nH]c(-c3ccc(Oc4ccc(Cl)cc4)cc3)nc2c1", "residual activity": 93}
{"smiles": "COc1cc2ncnc(Nc3ccc(NC(=O)c4ccccc4)cc3)c2cc1OC", "residual activity": 111}
{"smiles": "CCC(=O)Nc1ccc2ncnc(Nc3cccc(Br)c3)c2c1", "residual activity": 97}
{"smiles": "c1ccc(-c2n[nH]c3c2oc2ccccc23)cc1", "residual activity": 99}
{"smiles": "O=C1Nc2cc(Br)ccc2/C1=C1/Nc2ccccc2/C1=N\\O", "residual activity": 89}
{"smiles": "Cc1nc(-c2ccccc2)c(-c2ccncc2)o1", "residual activity": 103}
{"smiles": "CCN(CC)CCNC(=O)c1c(C)[nH]c(/C=C2\\C(=O)Nc3ccc(Cl)cc32)c1C", "residual activity": 68}
{"smiles": "Nc1cccc(-c2cc3c(Oc4cccc(O)c4)ncnc3[nH]2)c1", "residual activity": 93}
{"smiles": "COc1ccc(S(=O)(=O)N(CCO)c2ccccc2CN(C)C/C=C/c2ccc(Cl)cc2)cc1", "residual activity": 91}
{"smiles": "C[C@@H](N)[C@H]1CC[C@H](C(=O)Nc2ccncc2)CC1", "residual activity": 106}
{"smiles": "CC[n+]1c(/C=C/N(C)c2ccccc2)n(-c2ccccc2)c2ccc(-c3nc4ccccc4s3)cc21", "residual activity": 101}
{"smiles": "COc1cc2ncnc(Nc3ccc(Oc4ccccc4)cc3)c2cc1OC", "residual activity": 93}
{"smiles": "CC(C)[C@H](CO)Nc1nc(Nc2cc(N)cc(Cl)c2)c2ncn(C(C)C)c2n1", "residual activity": 90}
{"smiles": "Nc1ncnc2c1c(-c1ccc(Oc3ccccc3)cc1)cn2C1CCCC1", "residual activity": 92}
{"smiles": "CC(C)n1cnc2c(NCc3ccccc3)nc(NCCCO)nc21", "residual activity": 96}
{"smiles": "CC(C)(C)c1nc2c3ccc(F)cc3c3c(=O)[nH]ccc3c2[nH]1", "residual activity": 59}
{"smiles": "NC(=O)Nc1sc(-c2ccc(F)cc2)cc1C(N)=O", "residual activity": 85}
{"smiles": "O=C1NC(=O)c2c1c1c3ccccc3[nH]c1n1cncc21", "residual activity": 82}
{"smiles": "CO[C@H]1C[C@@H]2CC[C@@H](C)[C@@](O)(O2)C(=O)C(=O)N2CCCC[C@H]2C(=O)O[C@H]([C@H](C)C[C@@H]2CC[C@@H](O)[C@H](OC)C2)CC(=O)[C@H](C)/C=C(\\C)[C@@H](O)[C@@H](OC)C(=O)[C@H](C)C[C@H](C)/C=C/C=C/C=C/1C", "residual activity": 89}
{"smiles": "O=C1NC(=O)c2cc(Nc3ccc(F)cc3)c(Nc3ccc(F)cc3)cc21", "residual activity": 85}
{"smiles": "CCCCc1c(-c2ccc(O)cc2)[nH]c2nccnc12", "residual activity": 98}
{"smiles": "CC#CC(=O)Nc1cc2c(Nc3ccc(F)c(Cl)c3)ncnc2cn1", "residual activity": 95}
{"smiles": "Cc1ccc(NC2=CC(=O)c3sc(C)nc3C2=O)cc1", "residual activity": 96}
{"smiles": "O=[N+]([O-])c1ccc(-c2nc(-c3ccc(F)cc3)c(-c3ccncc3)[nH]2)cc1", "residual activity": 102}
{"smiles": "COc1cc2ncnc(N3CCN(C(=O)Nc4ccc(Oc5ccccc5)cc4)CC3)c2cc1OC", "residual activity": 85}
{"smiles": "O=c1c2ccccc2[nH]c(=S)n1CCN1CCC(=C(c2ccc(F)cc2)c2ccc(F)cc2)CC1", "residual activity": 91}
{"smiles": "c1ccc(-c2n[nH]cc2-c2ccnc3ccccc23)nc1", "residual activity": 96}
{"smiles": "O=c1cc(N2CCNCC2)oc2c(-c3ccccc3)cccc12", "residual activity": 102}
{"smiles": "COc1cccc(-c2cc(=O)c3ccccc3o2)c1N", "residual activity": 99}
{"smiles": "CC(=O)O/N=C1\\C(=C2\\C(=O)Nc3cc(Br)ccc32)Nc2ccccc21", "residual activity": 86}
{"smiles": "CO[C@H]1[C@@H](OC)C[C@H](C)[C@@H](OC)C2=CC(=O)C=C(NC(=O)/C(C)=C/C=C/[C@H](OC)[C@@H](OC(N)=O)/C(C)=C/[C@@H]1C)C2=O", "residual activity": 97}
